Assay results as given in ChEMBL document CHEMBL4513135, “CO-ADD screening of IQOG CSIS (Spain) compounds”.
“And” between values parts separate entries of the source, which are not always exact repeats. Identical values can stand only once. Results with a measured potency or affinity are listed apart.

Legend:
[1] = test system: Klebsiella pneumoniae; settings: Concentration 32 ug.mL-1, ASSAY_TEST Inhibition of Bacterial Growth, detection method Absorption (OD600), MEDIA CAMHB, plate type 384well, NBS, CORNING #3640, time 18 hr
[2] = test system: Candida albicans; settings: 32 ug/mL
[3] = test system: Cryptococcus neoformans; settings: Concentration 32 ug.mL-1, ASSAY_TEST Inhibition of Fungal Growth, detection method Resazurin, Absorption (OD600-OD570), plate type 384well, NBS, CORNING #3640

Compound | Inhibition [1] | Inhibition [2] | Inhibition [3] | Inhibition ([1]; 32 ug/mL) | Inhibition ([3]; 32 ug/mL)
N#CCC(=O)c1ccccc1 | 12.74% | 10.4% | -3.25% |  | 
O=C(CBr)NCc1ccccc1 | 15.98% | 10.2% | 6.35% |  | 
Cc1nc(N)c(C#N)cc1C(=O)O | -3.56% | 1.23% | -34.98% |  | 
NNC(=O)c1cn(Cc2ccccc2)c2ccccc12 | 10.74% | 0.77% | 3.84% |  | 
CNCc1cn(C)c2ccc(OC)cc12.Cl | 11.42% | 1.37% | -1.31% |  | 
Cl.ClCCN1CCCC1 | 3.45% | 5.34% | -1.83% |  | 
COc1cc(C2C(C#N)=C(N)Oc3c2ccc2ccccc32)cc(OC)c1OC (configuration not stated) | 3.14% | -0.44% | -3.68% |  | 
C#CCN1CCc2nc3nc(Cl)c(C#N)cc3c(N)c2C1 | 7.38% | 0.36% | -89.58% |  | 
CCOC(=O)C1=C(C)OC(=O)CC1c1ccccc1 (configuration not stated) | 8.11% | 4.72% | -25.58% |  | 
COc1ccc2c(c1)cc(C[N+](C)(C)C)n2C.[I-] | 16.42% | 1% | -0.09% |  | 
COc1ccc(C=C(C#N)C#N)cc1OC | 6.42% | 0.87% | -1.94% |  | 
C#CCN(C)Cc1cc2cc(OCc3ccc(OC(=O)N(C)C)c4ncccc34)ccc2n1C | -0.57% | 1.92% | -64.25% |  | 
CCOC(=O)C1=C(OC)OC(=O)CC1c1ccccc1 (configuration not stated) | 18.96% | 1.67% | -58.88% |  | 
O=C(N1[C@H]2CC[C@@H]1C(c1nnn[nH]1)C2)C(F)(F)F (some centres not stated) | 13.67% | 1.81% | -32.17% |  | 
OCC(Cc1cnc[nH]1)NCc1ccccc1 (configuration not stated) | 4.01% | 0.31% | 1.68% |  | 
Cl.ClCCN1CCCCC1 | 11.31% | 4.96% | -9.27% |  | 
NNCCCc1c[nH]c2ccccc12.O=C(O)/C=C/C(=O)O | 10.99% | 1.63% | 4.26% |  | 
N#CC(C#N)=Cc1ccc(Cl)cc1 | 17.25% | 0.02% | -1.11% |  | 
CN(C)C(=O)Oc1ccc(CCl)c2cccnc12 | 13.45% | 4.55% | -46.72% |  | 
CCOC(=O)c1cn(Cc2ccccc2)c2ccccc12 | 3.42% | -1.33% | -2.24% |  | 

Compound | Inhibition [1] | Inhibition [2] | Inhibition [3] | Inhibition ([1]; 32 ug/mL) | Inhibition ([3]; 32 ug/mL)
Cc1ccc(S(=O)(=O)N2[C@H]3CC[C@@H]2CC3)cc1 | 13.85% | 3.38% | -10.99% |  | 
CC1CC(=O)Nc2nc3c(c(N)c21)CCCC3 (configuration not stated) | 14.16% | 2.93% | -54.55% |  | 
Nc1c2c(nc3ccccc13)CCN(Cc1ccccc1)C2 | 4.75% | -0.35% | -78.39% |  | 
C#CCN1CCc2nc3nc(OC)c(C#N)cc3c(N)c2C1 | 9.96% | 0.5% | -73.36% |  | 
CN1CC=C(c2cccn2C)CC1 | 7.84% | 3.67% | -4.6% |  | 
CCOC(=O)C1=C(C)NC(=O)CC1c1ccccc1 (configuration not stated) | 18.92% | 2.43% | -58.04% |  | 
NNC(=O)c1cccnc1 [NICOTINIC ACID HYDRAZIDE] | 3.91% | 1.56% | -4.91% |  | 
N#Cc1cc(C#N)c(N2C3CCC2CC3)nc1N | -5.68% | 3.02% | -1.32% |  | 
Cc1ccc(C=C(C#N)C#N)cc1 | 9.23% | 0.34% | -5.46% |  | 
C#CCN(C)Cc1cc2cc(OC(=O)N(C)C)ccc2n1C | -2.9% | 3.66% | -26.57% |  | 
CCOc1nc2nc(C)c(C(=O)O)cc2c(-c2ccccc2)c1C#N | 7.3% | 1.34% | -54.07% |  | 
C#CCN1CCc2nc3ncccc3c(N)c2C1.Cl | 8.58% | 2.69% | -56.71% |  | 
C#CCN1CCc2nc(N)c(C#N)c(-c3ccccc3)c2C1 |  | 1.84% and 1.59% |  | 13.26% and 8.28% | -44.69% and -39.47%
Cc1ccccc1C=C(C#N)C#N | -3.33% | -0.55% | -4.61% |  | 
C#CCN(C)Cc1cc2cc(OCCCC3CCN(Cc4ccc(OC(=O)N(C)C)c5ncccc45)CC3)ccc2n1C | 4.78% | 5.51% | -77.63% |  | 
[N-]=[N+]=NCC(=O)c1ccc(Br)cc1 | 7.99% | 3.1% | -9.49% |  | 
CN1CC=C(c2cccn2C)CC1.Cl | 8.46% | 3.38% | -2.75% |  | 
Nc1c2c(nc3c1C(c1ccccc1)CC(=O)N3)CCCC2 (configuration not stated) | 11.64% | 1% | -63.29% |  | 
CCOC(=O)c1cc2cc(OC(=O)NC3CCN(Cc4ccccc4)CC3)ccc2[nH]1 | 1.99% | 0.56% | -41.14% |  | 
